From publication PMC5540273 (PLoS ONE, 2017)

What follows are compounds tested on AAK1. Details: concentration: 1 μM,replicates: in singlicate; n = 1.
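Also: KINOMEscan kinase panel screen.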

| SMILES | %Inh [%] |
| --- | --- |
| CN(c1ccc2c(c1)nc(NCc1ccc(F)cc1)n2C)c1ccnc(Nc2ccc(CS(C)(=O)=O)cc2)n1.Cl [GW813244] | 30 |
| Cn1ccc2ncnc(Oc3ccc(NC(=O)Nc4cnn(C(C)(C)C)c4)c(Cl)c3)c21 | 3 |
| O=C(Nc1cccc(C(F)(F)F)c1)c1cccc(Oc2ccc3nccn3n2)c1 | 0 |
| COc1cc2ncn(-c3cc(OCC4CCCCC4)c(C(N)=O)s3)c2cc1OC [GSK204559] | 55 |
| Cc1n[nH]c2cc(Nc3ccnc(Nc4cccc(CN5CCOCC5)c4)n3)ccc12 [GW682569] | 71 |
| CS(=O)c1ccc(-c2coc3ccc(-c4n[nH]c(=O)o4)cc23)cc1 (stereo not shown) | 21 |
| Cl.c1ccc(Oc2ccc(Nc3ccnc4cc(-c5ccc(CN6CCNCC6)o5)ccc34)cc2)nc1 [GW567142] | 2 |
| O=C(Nc1cccc(Oc2ccc3nccn3n2)c1)Nc1cccc(C(F)(F)F)c1 | 0 |
| Cc1nnc(-c2ccc3occ(-c4ccc(S(C)=O)cc4)c3n2)o1 (stereo not shown) | 0 |
| Cc1ccc(C(=O)Nc2ccc(Oc3ccc4nc(NC(=O)C5CC5)cn4c3)c(F)c2)c(=O)n1-c1ccccc1 | 0 |
| C[C@@H](Oc1cc(-n2cnc3cc(-c4cnn(C)c4)ccc32)sc1C(N)=O)c1ccccc1Cl [GSK580432] | 82 |
| CCN1CCN(CCCC(=O)Nc2n[nH]c3nc(-c4ccc(O)cc4)c(Br)cc23)CC1 [SB-731579] | 0 |
| COC(=O)c1cccc(NC(=O)NC2CCN(c3ccnc(Nc4cc(OC)c(OC)c(OC)c4)n3)C2)c1 (stereo not shown) [GSK1379767] | 68 |
| CS(=O)(=O)Nc1ccc(-c2ccnc3[nH]ccc23)cc1 [GSK993273] | 79 |
| CCOC(=O)N1CCC(n2cnc(-c3ccc(F)cc3)c2-c2ccnc(N)n2)CC1 [SB-219952] | 0 |
| CN1CCN(CCCNc2nccc(-c3c(-c4ccc(F)cc4)nn4cc(C(N)=O)ccc34)n2)CC1 [GW622475] | 33 |
| Cl.Nc1n[nH]c2cc(-c3ccccn3)ccc12 [GSK2189892] | 17 |
| CC(=O)c1c(-c2ccncc2)[nH]c(-c2ccncc2)c1C [GW493036] | 14 |

| SMILES | %Inh [%] |
| --- | --- |
| CS(=O)(=O)c1cccc(CNc2nc(Nc3ccc4c(c3)[C@@H]3C[C@@H]4CNC3=O)ncc2C(F)(F)F)c1 | 92.6 |
| CNC(=O)c1ccccc1Nc1nc(Nc2cccc(CS(C)(=O)=O)c2)ncc1C.O=CO [GSK1520489] | 85 |
| Cn1cc(-c2cccc3c(N)c(C(N)=O)nnc23)cn1 | 36 |
| Cn1ccc2ncnc(Oc3ccc(NC(=O)Nc4cccc(C(F)(F)F)c4)c(F)c3)c21 | 15 |
| Nc1nccc(-c2ccc3c(N)n[nH]c3c2)n1 [GSK1034945] | 65 |
| COc1cccc(C2=C(Nc3cccc(Cl)c3)C(=O)NC2=O)c1 [SB-341556] | 0 |
| CCn1c(-c2nonc2N)nc2cncc(CNC3CCNCC3)c21.Cl [SB-747651] | 39 |
| Cn1ccc2ncnc(Oc3ccc(NC(=O)Nc4cncc(C(F)(F)F)c4)c(Cl)c3)c21 | 0 |
| C[C@@H]1CCN(C(=O)N2CCCC2)C[C@@H]1N(C)c1ncnc2[nH]ccc12 | 31 |
| CC(C)S(=O)(=O)N1CCN(Cc2ccc3c(c2)nc(NC(=O)c2ccsc2)n3C[C@H](O)c2ccccc2)CC1 [GW635815] | 38 |
| C[C@@H]1CNc2c(sc3ccc4nc(-c5ccc(O)cc5)ccc4c23)C(=O)N1 | 29 |
| c1ccc(Oc2ccc(Nc3ccnc4ccc(-c5ccccn5)cc34)cc2)cc1 [GW407034] | 13 |
| Cn1ccc2ncnc(Oc3ccc(NC(=O)Nc4ccnc(C(F)(F)F)c4)c(Cl)c3)c21 | 18 |
| CC(=O)Nc1ccc(-c2cc3ncnc(SCC(=O)O)c3s2)cc1 | 44 |
| COc1cccc(OC)c1C(=O)Nc1cccc(-c2nn3ccccc3c2-c2ccnc(Nc3cccc(F)c3)n2)c1 [GSK361065] | 0 |
| COC(=O)c1cccc(NC(=O)NC2CCN(c3ccnc(NCc4ccc(F)cc4)n3)CC2)c1 [GSK1379860] | 0 |
| CCn1c(-c2nonc2N)nc2cncc(Br)c21 [SB-738004] | 67 |
| Cc1ccc(CC(=O)N2CCc3cc(-c4cn(C)c5ncnc(N)c45)ccc32)cc1 [GSK2634758] | 33 |

These compounds were tested on ABL1-nonphosphorylated. Details: concentration: 1 μM,replicates: in singlicate; n = 1.

| SMILES | %Inh [%] |
| --- | --- |
| CN(c1ccc2c(c1)nc(NCc1ccc(F)cc1)n2C)c1ccnc(Nc2ccc(CS(C)(=O)=O)cc2)n1.Cl [GW813244] | 97.2 |
| Cn1ccc2ncnc(Oc3ccc(NC(=O)Nc4cnn(C(C)(C)C)c4)c(Cl)c3)c21 | 87 |
| O=C(Nc1cccc(C(F)(F)F)c1)c1cccc(Oc2ccc3nccn3n2)c1 | 98.5 |
| COc1cc2ncn(-c3cc(OCC4CCCCC4)c(C(N)=O)s3)c2cc1OC [GSK204559] | 0 |
| Cc1n[nH]c2cc(Nc3ccnc(Nc4cccc(CN5CCOCC5)c4)n3)ccc12 [GW682569] | 22 |
| CS(=O)c1ccc(-c2coc3ccc(-c4n[nH]c(=O)o4)cc23)cc1 (stereo not shown) | 35 |
| Cl.Cl.NC[C@H](CC1CCCCC1)NC(=O)c1ccc(-c2ccnc3[nH]ccc23)s1 [GSK1581428] | 0 |
| Cl.c1ccc(Oc2ccc(Nc3ccnc4cc(-c5ccc(CN6CCNCC6)o5)ccc34)cc2)nc1 [GW567142] | 99.7 |
| O=C(Nc1cccc(Oc2ccc3nccn3n2)c1)Nc1cccc(C(F)(F)F)c1 | 98.2 |
| Cc1nnc(-c2ccc3occ(-c4ccc(S(C)=O)cc4)c3n2)o1 (stereo not shown) | 43 |
| Cc1ccc(C(=O)Nc2ccc(Oc3ccc4nc(NC(=O)C5CC5)cn4c3)c(F)c2)c(=O)n1-c1ccccc1 | 100 |
| C[C@@H](Oc1cc(-n2cnc3cc(-c4cnn(C)c4)ccc32)sc1C(N)=O)c1ccccc1Cl [GSK580432] | 58 |
| CCN1CCN(CCCC(=O)Nc2n[nH]c3nc(-c4ccc(O)cc4)c(Br)cc23)CC1 [SB-731579] | 64 |
| COC(=O)c1cccc(NC(=O)NC2CCN(c3ccnc(Nc4cc(OC)c(OC)c(OC)c4)n3)C2)c1 (stereo not shown) [GSK1379767] | 0 |
| CS(=O)(=O)Nc1ccc(-c2ccnc3[nH]ccc23)cc1 [GSK993273] | 0 |
| CCOC(=O)N1CCC(n2cnc(-c3ccc(F)cc3)c2-c2ccnc(N)n2)CC1 [SB-219952] | 60 |
| CN1CCN(CCCNc2nccc(-c3c(-c4ccc(F)cc4)nn4cc(C(N)=O)ccc34)n2)CC1 [GW622475] | 10 |
| Cl.Nc1n[nH]c2cc(-c3ccccn3)ccc12 [GSK2189892] | 0 |
| CC(=O)c1c(-c2ccncc2)[nH]c(-c2ccncc2)c1C [GW493036] | 0 |

| SMILES | %Inh [%] |
| --- | --- |
| CS(=O)(=O)c1cccc(CNc2nc(Nc3ccc4c(c3)[C@@H]3C[C@@H]4CNC3=O)ncc2C(F)(F)F)c1 | 97.9 |
| CNC(=O)c1ccccc1Nc1nc(Nc2cccc(CS(C)(=O)=O)c2)ncc1C.O=CO [GSK1520489] | 99.9 |
| Cn1cc(-c2cccc3c(N)c(C(N)=O)nnc23)cn1 | 24 |
| Cn1ccc2ncnc(Oc3ccc(NC(=O)Nc4cccc(C(F)(F)F)c4)c(F)c3)c21 | 88 |
| Nc1nccc(-c2ccc3c(N)n[nH]c3c2)n1 [GSK1034945] | 0 |
| COc1cccc(C2=C(Nc3cccc(Cl)c3)C(=O)NC2=O)c1 [SB-341556] | 0 |
| CCn1c(-c2nonc2N)nc2cncc(CNC3CCNCC3)c21.Cl [SB-747651] | 5 |
| Cn1ccc2ncnc(Oc3ccc(NC(=O)Nc4cncc(C(F)(F)F)c4)c(Cl)c3)c21 | 92.7 |
| C[C@@H]1CCN(C(=O)N2CCCC2)C[C@@H]1N(C)c1ncnc2[nH]ccc12 | 51 |
| CC(C)S(=O)(=O)N1CCN(Cc2ccc3c(c2)nc(NC(=O)c2ccsc2)n3C[C@H](O)c2ccccc2)CC1 [GW635815] | 0 |
| C[C@@H]1CNc2c(sc3ccc4nc(-c5ccc(O)cc5)ccc4c23)C(=O)N1 | 48 |
| c1ccc(Oc2ccc(Nc3ccnc4ccc(-c5ccccn5)cc34)cc2)cc1 [GW407034] | 0 |
| Cn1ccc2ncnc(Oc3ccc(NC(=O)Nc4ccnc(C(F)(F)F)c4)c(Cl)c3)c21 | 68 |
| CC(=O)Nc1ccc(-c2cc3ncnc(SCC(=O)O)c3s2)cc1 | 15 |
| COc1cccc(OC)c1C(=O)Nc1cccc(-c2nn3ccccc3c2-c2ccnc(Nc3cccc(F)c3)n2)c1 [GSK361065] | 28 |
| COC(=O)c1cccc(NC(=O)NC2CCN(c3ccnc(NCc4ccc(F)cc4)n3)CC2)c1 [GSK1379860] | 0 |
| CCn1c(-c2nonc2N)nc2cncc(Br)c21 [SB-738004] | 0 |
| Cc1ccc(CC(=O)N2CCc3cc(-c4cn(C)c5ncnc(N)c45)ccc32)cc1 [GSK2634758] | 42 |
